Source: PubChem BioAssay AID1159580 (chemical genetic matrix, 2015)
“And” between values parts separate entries of the source, which are not always exact repeats. Equal values may be shown once. The whole screen tested about 5,500 compounds, of which about 2,000 (36%) were called active. About 18% were inconclusive and are not listed. Rule as the data show it: active = normalized growth mostly below about 0.91 (no sharp cut-off); inconclusive = no clear call, values can overlap the other calls; inactive = mostly above about 0.92. The list shows a part of the results.

Assay: chemical genetic growth profiling, strain panel (AID 1159580);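 also: tested at 20 µM; growth read once vehicle control cultures reached saturation at 30 °C; 1 = growth at the plate median or of vehicle wells; lower values mean less growth of the strain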
Settings: growth OD

Measured: normalized growth

CC/C(=C(\c1ccccc1)c1ccc(OCCN(C)C)cc1)c1ccccc1
inactive: S. cerevisiae deletion strains, locus YKL068W, active compounds read low 1 | S. cerevisiae deletion strains, locus YKL085W, strain MDH1 (second series), active compounds read low 0.952 | S. cerevisiae deletion strains, locus YKL085W, strain MDH1, active compounds read low 0.952 | S. cerevisiae deletion strains, locus YNL175C, strain NOP13, active compounds read low 0.968 | S. cerevisiae deletion strains, locus YNL183C, strain NPR1, active compounds read low 0.901 | S. cerevisiae deletion strains, locus YNL250W, strain rad50, active compounds read low 0.999 | S. cerevisiae deletion strains, locus YNL271C, strain bni1, active compounds read low 0.953 | S. cerevisiae deletion strains, locus YNL322C, strain KRE1 (second series), active compounds read low 1.07 | S. cerevisiae deletion strains, locus YOR231W, strain MKK1, active compounds read low 0.894 | S. cerevisiae deletion strains, locus YPR141C, strain kar3, active compounds read low 1.04
active: S. cerevisiae deletion strains, locus YKL009W, strain mrt4, active compounds read low 0.79 | S. cerevisiae deletion strains, locus YKL160W, strain elf1, active compounds read low 0.13 | S. cerevisiae deletion strains, locus YKL190W, strain CNB1, active compounds read low 0.045 | S. cerevisiae deletion strains, locus YKR001C, strain vps1, active compounds read low 0.064 | S. cerevisiae deletion strains, locus YKR026C, strain gcn3, active compounds read low 0.184 | S. cerevisiae deletion strains, locus YKR091W, strain srl3, active compounds read low 0.0995 | S. cerevisiae deletion strains, locus YLL001W, strain dnm1, active compounds read low 0.0862 | S. cerevisiae deletion strains, locus YLL026W, active compounds read low 0.0741 | S. cerevisiae deletion strains, locus YLL041C, strain sdh2, active compounds read low 0.115 | S. cerevisiae deletion strains, locus YLR027C, strain aat2, active compounds read low 0.0818 | S. cerevisiae deletion strains, locus YLR039C, strain RIC1, active compounds read low 0.0749 | S. cerevisiae deletion strains, locus YLR058C, strain SHM2, active compounds read low 0.0464 | S. cerevisiae deletion strains, locus YLR102C, strain apc9, active compounds read low 0.0601 | S. cerevisiae deletion strains, locus YLR113W, strain HOG1, active compounds read low 0.822 | S. cerevisiae deletion strains, locus YLR221C, strain rsa3, active compounds read low 0.121 | S. cerevisiae deletion strains, locus YLR258W, strain gsy2, active compounds read low 0.0791 | S. cerevisiae deletion strains, locus YLR262C, strain YPT6 (second series), active compounds read low 0.182 | S. cerevisiae deletion strains, locus YLR262C, strain YPT6, active compounds read low 0.0867 | S. cerevisiae deletion strains, locus YLR268W, strain sec22, active compounds read low 0.0695 | S. cerevisiae deletion strains, locus YLR320W, strain mms22, active compounds read low 0.171 | S. cerevisiae deletion strains, locus YLR330W, strain CHS5, active compounds read low 0.0509 | S. cerevisiae deletion strains, locus YLR342W, strain FKS1 (second series), active compounds read low 0.0626 | S. cerevisiae deletion strains, locus YLR342W, strain FKS1, active compounds read low 0.0912 | S. cerevisiae deletion strains, locus YLR357W, strain rsc2, active compounds read low 0.181 | S. cerevisiae deletion strains, locus YLR370C, strain arc18, active compounds read low 0.0663 | S. cerevisiae deletion strains, locus YLR371W, strain rom2, active compounds read low 0.0629 | S. cerevisiae deletion strains, locus YLR384C, strain iki3, active compounds read low 0.223 | S. cerevisiae deletion strains, locus YLR418C, strain cdc73, active compounds read low 0.105 | S. cerevisiae deletion strains, locus YML016C, strain PPZ1, active compounds read low 0.0451 | S. cerevisiae deletion strains, locus YML032C, strain rad52, active compounds read low 0.0687 | S. cerevisiae deletion strains, locus YML120C, strain ndi1, active compounds read low 0.114 | S. cerevisiae deletion strains, locus YML124C, strain tub3, active compounds read low 0.0591 | S. cerevisiae deletion strains, locus YMR058W, strain fet3, active compounds read low 0.0718 | S. cerevisiae deletion strains, locus YMR078C, strain ctf18, active compounds read low 0.0689 | S. cerevisiae deletion strains, locus YMR125W, strain sto1, active compounds read low 0.131 | S. cerevisiae deletion strains, locus YMR129W, active compounds read low 0.0877 | S. cerevisiae deletion strains, locus YMR205C, strain PFK2, active compounds read low 0.172 | S. cerevisiae deletion strains, locus YMR223W, strain ubp8, active compounds read low 0.0676 | S. cerevisiae deletion strains, locus YMR231W, strain pep5, active compounds read low 0.0689 | S. cerevisiae deletion strains, locus YMR263W, strain SAP30, active compounds read low 0.0557 | S. cerevisiae deletion strains, locus YMR307W, strain GAS1, active compounds read low 0.103 and 0.123 | S. cerevisiae deletion strains, locus YNL067W, strain RPL9B, active compounds read low 0.0484 | S. cerevisiae deletion strains, locus YNL071W, strain lat1, active compounds read low 0.165 | S. cerevisiae deletion strains, locus YNL128W, strain TEP1, active compounds read low 0.0645 | S. cerevisiae deletion strains, locus YNL153C, strain GIM3, active compounds read low 0.0543 | S. cerevisiae deletion strains, locus YNL197C, strain WHI3, active compounds read low 0.704 | S. cerevisiae deletion strains, locus YNL209W, strain ssb2, active compounds read low 0.1 | S. cerevisiae deletion strains, locus YNL224C, strain SQS1, active compounds read low 0.206 | S. cerevisiae deletion strains, locus YNL233W, strain BNI4, active compounds read low 0.0506 | S. cerevisiae deletion strains, locus YNL248C, strain rpa49, active compounds read low 0.555 | S. cerevisiae deletion strains, locus YNL298W, strain CLA4, active compounds read low 0.744 | S. cerevisiae deletion strains, locus YNL307C, strain MCK1, active compounds read low 0.0675 | S. cerevisiae deletion strains, locus YNL322C, strain KRE1, active compounds read low 0.0467 and 0.567 | S. cerevisiae deletion strains, locus YNR049C, strain mso1, active compounds read low 0.0842 | S. cerevisiae deletion strains, locus YNR052C, strain pop2, active compounds read low 0.0611 | S. cerevisiae deletion strains, locus YOL006C, strain TOP1, active compounds read low 0.0917 | S. cerevisiae deletion strains, locus YOL012C, strain htz1 0.187 | S. cerevisiae deletion strains, locus YOL147C, strain pex11, active compounds read low 0.0578 | S. cerevisiae deletion strains, locus YOR001W, strain rrp6, active compounds read low 0.431 | S. cerevisiae deletion strains, locus YOR061W, strain CKA2, active compounds read low 0.0446 | S. cerevisiae deletion strains, locus YOR069W, strain VPS5, active compounds read low 0.0459 | S. cerevisiae deletion strains, locus YOR070C, strain gyp1, active compounds read low 0.0646 | S. cerevisiae deletion strains, locus YOR080W, strain dia2, active compounds read low 0.408 | S. cerevisiae deletion strains, locus YOR083W, strain WHI5 (second series), active compounds read low 0.185 | S. cerevisiae deletion strains, locus YOR083W, strain WHI5, active compounds read low 0.0831 | S. cerevisiae deletion strains, locus YOR106W, strain vam3, active compounds read low 0.0773 | S. cerevisiae deletion strains, locus YOR136W, strain idh2, active compounds read low 0.0725 | S. cerevisiae deletion strains, locus YOR144C, strain elg1, active compounds read low 0.0595 | S. cerevisiae deletion strains, locus YOR184W, strain ser1, active compounds read low 0.0775 | S. cerevisiae deletion strains, locus YOR265W, strain rbl2, active compounds read low 0.0798 | S. cerevisiae deletion strains, locus YOR270C, strain vph1, active compounds read low 0.136 | S. cerevisiae deletion strains, locus YOR290C, strain snf2, active compounds read low 0.125 | S. cerevisiae deletion strains, locus YOR316C, strain cot1, active compounds read low 0.0588 | S. cerevisiae deletion strains, locus YPL051W, strain arl3, active compounds read low 0.136 | S. cerevisiae deletion strains, locus YPL055C, strain LGE1, active compounds read low 0.0697 | S. cerevisiae deletion strains, locus YPL078C, strain atp4, active compounds read low 0.288 | S. cerevisiae deletion strains, locus YPL106C, strain sse1, active compounds read low 0.114 | S. cerevisiae deletion strains, locus YPL240C, strain hsp82, active compounds read low 0.106 | S. cerevisiae deletion strains, locus YPL241C, strain CIN2, active compounds read low 0.0469 | S. cerevisiae deletion strains, locus YPL256C, strain CLN2, active compounds read low 0.815 | S. cerevisiae deletion strains, locus YPR119W, strain clb2, active compounds read low 0.0696 | S. cerevisiae deletion strains, locus YPR163C, strain tif3, active compounds read low 0.0696 | S. cerevisiae deletion strains, locus YPR167C, strain met16, active compounds read low 0.0609 | S. cerevisiae deletion strains, strain wtn01, active compounds read low 0.0608 | S. cerevisiae strains, strain wild type, active compounds read low 0.0464
